# Measured values: the supplement of paper PMC9262897, “Low-cost anti-mycobacterial drug discovery using engineered E. coli” (Nature Communications, 2022)
# Structures can show the parent of a compound that is named as a salt. ± gives the standard deviation of the averaged measurements.
# What was measured:
# Experiment in all cases: growth (OD600 after 10 h); higher = more growth (less inhibition)
# [1] = tested on: E. coli TESEC Alr+ wild-type control; settings: compound 0.1 mM; raw OD600 reference: median of DMSO wells 0.241, cell-free background 0.041
# Method: (§1)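 TESEC Mtb Alr E. coli, or the Alr+ wild-type control, in 384-well plates with Prestwick library compounds at 0.1 mM and 1% DMSO, across arabinose induction levels of 1E3 to 1E7 nM. Growth is read as OD600 after 10 h at 37 °C in triplicate biological replicates.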
# [2] = tested on: E. coli TESEC Mtb Asd; settings: compound 0.1 mM
# Method: (§2)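 TESEC E. coli strains in which the native enzyme is deleted and replaced by arabinose-inducible Mtb Asd, DapB, CysH or TrpD, each grown in its selective medium. Strains were screened against the Prestwick library at 0.1 mM and 1% DMSO in 384-well format at low and high arabinose induction. Growth is read as OD600 after 10 h in triplicate.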
# [3] = tested on: E. coli TESEC Mtb DapB; settings: compound 0.1 mM
# Method: as §2
# [4] = tested on: E. coli TESEC Alr+ wild-type control; settings: compound 0.1 mM; raw OD600 reference: median of DMSO wells 0.49, cell-free background 0.052
# Method: (§3)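 TESEC Mtb Alr E. coli (ΔaraC ΔtolC ΔentC Δalr ΔdadX, arabinose-inducible Mtb Alr) or the Alr+ wild-type control strain, grown in defined M9-fructose medium without D-alanine in 96-well plates with Prestwick library compounds at 0.1 mM and 1% DMSO. Low Alr induction is 0.1 µM arabinose and high induction is 10 mM arabinose.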
# [5] = tested on: E. coli TESEC Mtb Alr; settings: compound 0.1 mM
# Method: as §3
# [6] = tested on: E. coli TESEC Mtb Alr; settings: compound 0.1 mM; remark: listed apart in the source
# Method: as §1
# [7] = arabinose induction (level): High, raw OD600 reference: median of DMSO wells 0.331, cell-free background 0.041
# [8] = arabinose induction (level): Low, raw OD600 reference: median of DMSO wells 0.417, cell-free background 0.041
# [9] = arabinose induction (level): High, raw OD600 reference: median of DMSO wells […], cell-free background 0.041
# [10] = arabinose induction (level): Low, raw OD600 reference: median of DMSO wells 0.227, cell-free background 0.041
# [11] = arabinose 100 nM, raw OD600 reference: median of DMSO wells 0.413, cell-free background 0.052
# [12] = arabinose 10000000 nM, raw OD600 reference: median of DMSO wells […], cell-free background 0.052
# [13] = arabinose 1000 nM, raw OD600 reference: median of DMSO wells 0.294, cell-free background 0.041
# [14] = arabinose 10000 nM, raw OD600 reference: median of DMSO wells 0.264, cell-free background 0.041
# [15] = arabinose 100000 nM, raw OD600 reference: median of DMSO wells 0.201, cell-free background 0.041
# [16] = arabinose 1000000 nM, raw OD600 reference: median of DMSO wells 0.193, cell-free background 0.041
# [17] = arabinose 10000000 nM, raw OD600 reference: median of DMSO wells 0.146, cell-free background 0.041
SMILES,growth [1],"growth [2, 7]","growth [2, 8]","growth [3, 9]","growth [3, 10]",growth [4],"growth [5, 11]","growth [5, 12]","growth [6, 13]","growth [6, 14]","growth [6, 15]","growth [6, 16]","growth [6, 17]"
C#C[C@]1(O)CC[C@H]2[C@@H]3CCC4=C(CCC(=O)C4)[C@H]3CC[C@@]21C [Norethynodrel],0.133 ± 0.013,0.128 ± 0.016,0.13 ± 0.006,0.149 ± 0.0054,0.17 ± 0.01,0.355 ± 0.005,0.399 ± 0.0064,0.17 ± 0.018,–,–,–,–,–
CC1(C)O[C@@H]2[C@@H](CO[C@@]3(COS(N)(=O)=O)OC(C)(C)O[C@@H]23)O1 [Topiramate],0.234 ± 0.0043,0.243 ± 0.055,0.295 ± 0.057,0.19 ± 0.01,0.203 ± 0.022,0.541 ± 0.075,0.4226 ± 0.0021,0.302 ± 0.0096,–,–,–,–,–
CCCCOc1cc(C(=O)NCCN(CC)CC)c2ccccc2n1 [Dibucaine],0.216 ± 0.016,0.239 ± 0.058,0.3947 ± 0.0033,0.184 ± 0.016,0.25 ± 0.025,0.452 ± 0.017,0.415 ± 0.0019,0.321 ± 0.025,–,–,–,–,–
COc1ccc(-c2ccc3cc(C(=O)O)ccc3c2)cc1C12CC3CC(CC(C3)C1)C2 [Adapalene],0.2339 ± 0.00031,0.231 ± 0.0037,0.298 ± 0.079,–,–,–,0.435 ± 0.014,0.402 ± 0.085,0.282 ± 0.014,0.26 ± 0.0041,0.185 ± 0.013,0.223 ± 0.016,0.125 ± 0.0023
Cn1nnc2c(C(N)=O)ncn2c1=O [Temozolomide],0.241 ± 0.006,0.225 ± 0.0049,0.305 ± 0.022,–,–,–,0.423 ± 0.011,0.35 ± 0.01,0.289 ± 0.0045,0.248 ± 0.0082,0.208 ± 0.018,0.163 ± 0.0073,0.134 ± 0.0048
CC(CN1c2ccccc2Sc2ccccc21)N(C)C (stereo not drawn) [Promethazine hydrochloride],0.197 ± 0.0039,0.139 ± 0.0045,0.254 ± 0.021,0.221 ± 0.016,0.245 ± 0.012,0.456 ± 0.026,0.409 ± 0.014,0.334 ± 0.0051,–,–,–,–,–
CN1CCN(C2=Nc3ccccc3Oc3ccc(Cl)cc32)CC1 [Loxapine succinate],0.166 ± 0.0027,0.201 ± 0.029,0.214 ± 0.021,–,–,–,0.381 ± 0.017,0.224 ± 0.014,0.182 ± 0.0068,0.194 ± 0.0033,0.189 ± 0.0039,0.12 ± 0.0061,0.158 ± 0.0041
CCCCC1=NC2(CCCC2)C(=O)N1Cc1ccc(-c2ccccc2-c2nnn[nH]2)cc1 [Irbesartan],0.152 ± 0.0053,0.198 ± 0.03,0.21 ± 0.029,–,–,–,0.346 ± 0.012,0.167 ± 0.014,0.227 ± 0.0037,0.21 ± 0.011,0.121 ± 0.0023,0.0979 ± 0.0024,0.13 ± 0.0027
CCN(CC)CCOC(=O)C1(C2CCCCC2)CCCCC1 [Dicyclomine hydrochloride],0.137 ± 0.0054,0.137 ± 0.014,0.21 ± 0.049,0.144 ± 0.0069,0.183 ± 0.041,0.46 ± 0.008,0.393 ± 0.017,0.11 ± 0.003,–,–,–,–,–
O=C(C1CCCCC1)N1CC(=O)N2CCc3ccccc3C2C1 (stereo not drawn) [Praziquantel],0.207 ± 0.0042,0.391 ± 0.074,0.278 ± 0.026,0.174 ± 0.0068,0.21 ± 0.027,0.447 ± 0.019,0.382 ± 0.0029,0.37 ± 0.025,–,–,–,–,–
CCOc1ccc2nc(S(N)(=O)=O)sc2c1 [Ethoxzolamide],0.2066 ± 0.0019,0.283 ± 0.04,0.368 ± 0.045,–,–,–,0.426 ± 0.0093,0.214 ± 0.13,0.247 ± 0.0061,0.227 ± 0.0027,0.177 ± 0.024,0.134 ± 0.0057,0.122 ± 0.0034
COc1ccc(NS(=O)(=O)c2ccc(N)cc2)nn1 [Sulfamethoxypyridazine],0.2402 ± 0.0024,0.355 ± 0.042,0.393 ± 0.016,0.203 ± 0.012,0.22 ± 0.01,0.459 ± 0.011,0.408 ± 0.0075,0.367 ± 0.018,–,–,–,–,–
CCN(CC)CC(=O)Nc1c(C)cccc1C [Lidocaine hydrochloride],0.238 ± 0.0076,0.267 ± 0.048,0.403 ± 0.057,0.204 ± 0.0083,0.235 ± 0.048,0.586 ± 0.028,0.41 ± 0.0091,0.345 ± 0.019,–,–,–,–,–
COc1ccc2cc([C@H](C)C(=O)O)ccc2c1 [Naproxen],0.26 ± 0.0081,0.247 ± 0.028,0.426 ± 0.063,0.18 ± 0.062,0.217 ± 0.027,0.5599 ± 0.0025,0.42 ± 0.0057,0.293 ± 0.019,–,–,–,–,–
O=C(CCCN1CC=C(n2c(=O)[nH]c3ccccc32)CC1)c1ccc(F)cc1 [Droperidol],0.178 ± 0.0085,0.205 ± 0.056,0.359 ± 0.058,0.184 ± 0.015,0.206 ± 0.029,0.404 ± 0.025,0.409 ± 0.0085,0.276 ± 0.0059,–,–,–,–,–
O=C1CN2Cc3c(ccc(Cl)c3Cl)N=C2N1 [Anagrelide],0.216 ± 0.0042,0.27 ± 0.06,0.423 ± 0.043,0.198 ± 0.011,0.232 ± 0.024,0.536 ± 0.019,0.413 ± 0.011,0.368 ± 0.065,–,–,–,–,–
N[C@@H](Cc1ccc(O)c(O)c1)C(=O)O [Levodopa],0.229 ± 0.0045,0.383 ± 0.026,0.455 ± 0.0078,0.195 ± 0.0078,0.209 ± 0.013,0.489 ± 0.052,0.413 ± 0.013,0.354 ± 0.018,–,–,–,–,–
"Cc1c(O)c(=O)n(-c2ccccc2)n1C [Antipyrine, 4-hydroxy]",0.2468 ± 0.00085,0.338 ± 0.034,0.375 ± 0.01,0.184 ± 0.01,0.206 ± 0.032,0.507 ± 0.069,0.405 ± 0.0081,0.37 ± 0.033,–,–,–,–,–
CCCCN1CCCCC1C(=O)Nc1c(C)cccc1C (stereo not drawn) [Bupivacaine hydrochloride],0.2359 ± 0.0017,0.257 ± 0.046,0.418 ± 0.025,0.187 ± 0.013,0.266 ± 0.047,0.489 ± 0.051,0.409 ± 0.01,0.339 ± 0.014,–,–,–,–,–
N[C@H]1CONC1=O [(S)-(-)-Cycloserine],0.247 ± 0.0025,0.329 ± 0.034,0.354 ± 0.038,0.211 ± 0.015,0.276 ± 0.051,0.558 ± 0.063,0.045 ± 0.00044,0.13 ± 0.0078,–,–,–,–,–
c1ccc2[nH]c(-c3cscn3)nc2c1 [Tiabendazole],0.222 ± 0.014,0.278 ± 0.085,0.326 ± 0.1,0.186 ± 0.003,0.192 ± 0.023,0.572 ± 0.075,0.408 ± 0.011,0.316 ± 0.015,–,–,–,–,–
